Compound activity: PubChem, The Scripps Research Institute Molecular Screening Center
CHO-K1 Ca ag – counter-screen for M1 agonists: effect in parental CHO-K1 cells; activation, % at 3 µM; AID 602248; 0.48% of 360,000 active; Fluo-8 calcium fluorescence; scaled to maximal ATP response, vehicle zero; in the data active = activation above about 15%;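 also: untransfected CHO-K1 host cells lacking M1 receptor as counterscreen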
CHRM1 agonist – activates human CHRM1 receptor | P11229 | CHO-K1 hM1, Fluo-8 calcium fluorescence, agonist mode; 0% DMSO, 100% acetylcholine EC100 | activation, % at 3 µM | 0.33% of 360,000 active | AID 588814;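 active = activation above the run's mean compound activation plus 3 SD, cut at about 16% in these data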;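 also: peak over basal fluorescence ratio within a 140 s kinetic read after compound addition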
Target sequence (P11229 whole entry, looked up): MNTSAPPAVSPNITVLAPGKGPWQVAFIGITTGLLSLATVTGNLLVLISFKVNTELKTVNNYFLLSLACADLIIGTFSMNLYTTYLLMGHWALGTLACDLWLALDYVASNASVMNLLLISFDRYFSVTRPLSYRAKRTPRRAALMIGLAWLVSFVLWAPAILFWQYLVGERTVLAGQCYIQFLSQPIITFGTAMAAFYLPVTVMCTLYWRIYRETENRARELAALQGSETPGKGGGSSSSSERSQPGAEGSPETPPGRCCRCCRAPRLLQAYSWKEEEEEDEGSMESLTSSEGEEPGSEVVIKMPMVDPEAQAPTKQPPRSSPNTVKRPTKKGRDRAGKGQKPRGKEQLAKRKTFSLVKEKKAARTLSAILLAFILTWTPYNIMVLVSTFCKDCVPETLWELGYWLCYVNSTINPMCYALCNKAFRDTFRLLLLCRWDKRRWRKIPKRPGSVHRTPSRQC
CHO-K1 Ca PAM – counter-screen for M1 PAMs: effect in parental CHO-K1 cells; ATP EC20, Fluo-8 calcium fluorescence; 0% at ATP EC20, 100% at ATP max; activation, % at 3 µM; 0.02% of 360,000 active;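 active = activation above the run cutoff, the mean activation of all test compounds plus 3 SD, cut at about 40% in these data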;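 also: peak over basal fluorescence ratio in a 140 s read after ATP addition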
M1 antag – blocks human M1 muscarinic receptor. CHO-K1 hM1, Fluo-8 calcium fluorescence, ACh EC80 antagonist. inhibition, % at 3 µM. 1.3% of 360,000 active. AID 588852;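 active = percent inhibition above its own plate's cutoff, namely the mean of that plate's compound wells plus 3 SD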;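 also: peak over basal fluorescence ratio during 140 s after agonist addition; 0% = ACh EC80 plus DMSO and 100% = DMSO alone without agonist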
CHO-K1 Ca antag – M1 antagonist counterscreen hit in parental CHO-K1 cells. inhibition, % at 3 µM. ATP-induced calcium, Fluo-8 fluorescence. 0.6% of 360,000 active;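 active = inhibition above a per-plate cutoff, the plate's mean sample inhibition plus 3 SD, cut at about 24% in these data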;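 also: 0% = DMSO plus EC80 ATP and 100% = DMSO alone without ATP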
M1 PAM – positive allosteric modulators of human M1 muscarinic receptor. activation, % at 3 µM. CHO-K1 hM1, Fluo-8 calcium fluorescence, ACh EC20; 0% = ACh EC20, 100% = maximal ACh. P11229. 0.088% of 360,000 active; in the data active = activation above about 19%, passing the limit was not always enough
Active calls of the source: *; . = not tested or not shown. This is a sample that favours compounds with a hit; in the whole collection about 2.3% have one here.

SMILES	CHO-K1 Ca ag	CHRM1 agonist	CHO-K1 Ca PAM	M1 antag	CHO-K1 Ca antag	M1 PAM
CC1(C(=O)NCc2ccccc2)Cc2c(-c3ccc4c(c3)OCO4)ccnc2O1 (stereo not given)	1	-6	14	-6	-21	4
COc1ccc(S(=O)(=O)N2CCCCC2)cc1NC(=O)CN(C)C1CCCCC1	3	-7	20	-16	-13	8
Cc1ccc(C(CNS(=O)(=O)c2ccccc2)N2CCN(C)CC2)cc1 (stereo not given)	0	-4	9	-21	-4	25*
O=C(NC(NNc1ccc([N+](=O)[O-])cc1)(C(F)(F)F)C(F)(F)F)c1ccc(Cl)cc1	9	2	-9	34*	21	-13
CC(C)C[C@H]1CNC(=S)N1CC1CCN(CCCC2CCCCC2)CC1	1	-12	-1	83*	8	-31
O=C(CCl)N(O)c1ccc(C=Cc2ccccc2)cc1	1	4	0	-10	-6	14
COc1ccccc1N1CCN(CC(=O)NCC2CCCO2)CC1 (stereo not given)	0	0	-9	-3	27*	11
Cc1ccc(CC(=O)Nc2cccc([N+](=O)[O-])c2)cc1	18*	-7	16	-6	-3	7
Cc1cccc(S(=O)(=O)NC(=O)C2(C)CCN2C(=O)c2ccc(C3CCCCC3)cc2)c1 (stereo not given)	0	0	2	-10	4	10
CCCN1CCN(C(=O)CCS(=O)(=O)c2cc3c(cc2Cl)NC(=O)CO3)CC1	0	-4	-11	13	26*	-10
CCNC(=O)Nc1ccc(-n2nc(C)c(C(=O)OCC)c2C)nc1	2	-3	18	-10	-19	6
Cc1ccc(-c2c(C(=O)N/N=C/c3ccc(OC(C)C)cc3)nnn2-c2nonc2N)cc1	14	11	18	0	-8	15
COc1ccc(NS(=O)(=O)c2cccc(NC(=O)c3ccc(Cl)nc3)c2)cc1	12	3	-8	24	43*	-12
Cc1ccc([C@@H]2C[C@H]3[C@@H](CN2S(=O)(=O)c2ccc(C)cc2)C(=O)C[C@@H](c2ccc(Cl)cc2)N3S(=O)(=O)c2ccc(C)cc2)cc1	1	-1	16	2	-12	-1
CN(C)CCOC(=O)C1(c2ccccc2)CCOCC1	0	-6	10	23*	-5	-24
COc1ccc(-n2cc(-c3ccccc3)c3c(N4CCOCC4)ncnc32)cc1	6	-4	11	40*	-7	-11
CCOC(=O)c1c2n(c3c(NCc4ccccc4)ncnc13)CCCC2	0	-3	-8	-8	24*	9
CSCCC(=O)N(C)CC1CCCN(CCc2cccc(C(F)(F)F)c2)C1 (stereo not given)	0	-8	15	37*	-6	-23
COc1cc(OC)cc(C(=O)NC(=S)NNC(=O)[C@H]2C[C@@H]2c2ccccc2)c1	14	43*	18	-10	-5	2
CCCc1ncc(C(O)(c2ccccc2)c2ccc(C)cc2)n1C (stereo not given)	2	-8	25	95*	-9	-25
CC1=C(C(=O)N2CCOCC2)CC(CC(=O)NCCCCc2ccccc2)C(=O)N1CCC1=CCCCC1 (stereo not given)	2	-4	-6	-5	-7	5
O=C(c1ccc(NC2=NC3CS(=O)(=O)CC3S2)cc1)N(CCO)Cc1ccccc1 (stereo not given)	0	0	-2	-10	36*	3
Cc1cc(NC(c2cccnc2)c2ccc3cccnc3c2O)no1 (stereo not given)	0	-6	-3	6	0	-3
NS(=O)(=O)c1ccc(N2CCN(C(=O)C3COc4ccccc4O3)CC2)nc1 (stereo not given)	0	2	-27	-9	13	6
O=C(c1ccc(F)cc1)C1CCN(Cc2ccccc2)CC1	16*	-5	4	14	7	-8
SMILES	CHO-K1 Ca ag	CHRM1 agonist	CHO-K1 Ca PAM	M1 antag	CHO-K1 Ca antag	M1 PAM
O=C(Nc1ccccc1)Nc1ccc(-n2ccc(C(F)(F)F)n2)cc1	17*	4	-19	68*	26*	-24
O=[N+]([O-])c1ccc(Nc2ccccc2)c2nonc12	12	6	-5	-1	-8	-4
CN(C)c1cccc2c(S(=O)(=O)NC(=O)[C@H]3O[C@@H](n4cnc5c(N)ncnc54)[C@H](O)[C@@H]3O)cccc12	0	-2	14	-34	-16	3
Clc1ccc(C(c2cccs2)N2CCNCC2)cc1 (stereo not given)	1	-3	-9	45*	2	-28
CSCCC(C(=O)Nc1c(C)cccc1C)N(C)CCc1ccccc1 (stereo not given)	1	-2	14	-7	4	6
CN(CC(=O)Nc1cccc(F)c1)CC(=O)Nc1cccc(S(=O)(=O)N(C)c2ccccc2)c1	11	-3	8	17	-8	-8
CC(C)C[C@H]1CN(CCCC[C@H]2CNC(=O)C(=O)N2Cc2ccccc2)C(=O)C(=O)N1CCc1ccc(O)cc1	1	.	14	.	-12	.
CCCCCNc1ncnc2c(C)[nH]nc12	9	2	18	9	0	-8
COc1ccc(/C=C(\NC(=O)c2ccc(OC)cc2)C(=O)Nc2cccc(C(=O)O)c2)cc1	1	-4	4	-8	-13	3
Cc1ccc(Cl)cc1N1CCN(C(=O)C2CCN(S(=O)(=O)c3c(C)nn(C)c3C)CC2)CC1	12	10	-2	22*	16	-20
Cc1ccc2cccc(NC(=S)NC(=O)c3ccn(C)n3)c2n1	1	-8	-4	-18	-13	-3
FC(F)(F)Oc1ccccc1C(c1nnnn1C1CCCC1)N1CCN(C/C=C/c2ccccc2)CC1 (stereo not given)	1	-4	17	56*	-9	-25
Cc1ccccc1NC(=O)c1ccc(CN2CCC(Cc3ccccc3)CC2)cc1	1	-4	-2	55*	7	-21
CN(C)S(=O)(=O)c1cccc(NC(=O)c2ccc(COc3ccccc3)cc2)c1	18*	-3	-11	39*	30*	-24
O=C(CNc1cccc(S(=O)(=O)N2CCCC2)c1)Nc1cccc(Br)c1	19*	3	-16	8	5	-5
O=C(O)CCC(=O)N1c2ccccc2NC2=C(C(=O)CC(c3ccc(F)cc3)C2)C1c1ccc([N+](=O)[O-])o1 (stereo not given)	0	-6	-18	8	25*	-9
Nn1cnc2c(c1=O)C1(CCCCC1)Cc1ccccc1-2	0	-8	24	-7	-7	14
CCN(CC)Cc1ccccc1Sc1ccccc1	0	-7	9	98*	4	-26
O=C(Nc1ccc(Nc2ccccc2)cc1)C(Cl)(Cl)Cl	1	-15	-3	14	5	-20
